This passage reports growth inhibition results from PubChem BioAssay (NCI).

About 79,000 compounds went through this panel and 15% of them were active in at least one assay; those are over-represented in the sample as a whole. Unmarked numbers belong to inactive results. Active and inactive are the calls of the source. Rule as the data show it: active = growth inhibition above about 70%; inactive = the rest.

The nature of the test: NCI Yeast Anticancer Drug Screen. Data for the mlh1 rad18 strain (AID 175). As to conditions: S. cerevisiae mlh1 rad18 strain growth inhibition; at 50.0 µM; stronger effect = higher value. The essentials: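 Compound-treated yeast growth, normalised to vehicle controls. Strain bears defined DNA repair mutations.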
With `CCc1ccc(/C(C)=N/NC(N)=S)cc1`, the growth inhibition is 74.5% (active). Take `CC(C)/C=C1\CCOC1=O`: the growth inhibition was 21.7%.

Turning to `COc1c(C(=O)/C(=N/Nc2ccccc2)C(C)=O)c(O)c(OC)c2occc12`, the growth inhibition is 68.8%. For `COc1ccc(CC/C(=N/O)c2ccccc2)cc1`, the growth inhibition was 96.9% (active). On to `CCOC(=O)C1(C#N)C(c2ccccc2)C1(C#N)C#N` (stereo not given), for which the growth inhibition was 98.8% (active). Turning to `COc1ccc(OC)c(/C=C/NC=O)c1`, the growth inhibition was -0.95%.

With `CC(=O)Oc1ccc(-c2ccc(Br)cc2)cc1`, the growth inhibition was 98% (active). With `COC(=O)/C(C#N)=C/c1cc(OC)c(O)cc1Br`, the growth inhibition was 31.1%. Regarding `CCC(C1SC(=S)NC1=O)C1SC(=S)NC1=O` (stereo not given), the growth inhibition was 99% (active). Regarding `CCC(C)c1ccc(O)c(C(C)c2ccccc2)c1` (stereo not given), the growth inhibition is 90.5% (active). With `C/C(=N\NC(=S)N1CCN(c2ccccc2)CC1)c1nccs1` the figure was 89.8% (active); with `COc1ccc2c(C(=O)c3ccccc3)c3[n+](cc2c1OC)CCc1cc2c(cc1-3)OCO2`, 75.5% (active); with `Cc1cccc(C[N+](C)(C)CCCO)c1C`, -4.7%.

Take `c1ccc(N=C2SC3=NCCN3C2=Nc2ccccc2)cc1`: the growth inhibition was 61.9%. The same measure for `Cc1ccc(SCc2ccccc2Cl)nn1`: 4.75%. Regarding `CCCc1cc(=O)oc2c3c(c4c(c12)OC(C)(C)CC4)O[C@H](C)[C@H](C)C3=O`, the growth inhibition is 84.7% (active).

With `CC1(C)COC(c2cccc(C(O)c3ccc(Cl)cc3)c2)=N1` (stereo not given), the growth inhibition was 54.1%. Consider `CCOC(=O)c1cc(NC(=O)c2cc(NC(=O)c3cc(NC(=O)c4c(-c5ccccc5)noc4C)cn3C)cn2C)cn1C`, for which the growth inhibition is 51.3%.

As to `O=C(N/N=C/c1ccccc1O)c1ccccc1-n1cccc1`, the growth inhibition is 63.1%. The same measure for `O=C1CN(CCN2CCOCC2)CC(=O)N2Cc3ccccc3CN12`: 44.2%; for `CCC[CH2][Sn]([CH2]CCC)([NH]c1ncnc2[nH]cnc12)[NH]c1ncnc2[nH]cnc12`: 86.9% (active); for `Oc1ccc(Br)cc1C=Nc1c(NC2CCCCC2)oc2ccc(Br)cc12`: 50.5%.

In the case of `Cc1cc2c(C(C)C)c(O)c(O)c3coc(/c1=c1/c(C)cc4c(C(C)C)c(=O)c(=O)c5coc1c45)c32`, the growth inhibition is 99.2% (active). With `O=C1c2ccccc2C(=O)N1/N=C\c1ccccc1[N+](=O)[O-]` the figure was 0.5%. For `O[C@H](CNCCS)[C@@H](O)CNCCS`, the growth inhibition was 79.3% (active). `C[C@]12CC[C@H](O)CC1=CC[C@@H]1C2CC[C@]2(C)C(=O)N(N)C(=O)CC12` (stereo not given in full): the growth inhibition was 84.4% (active). For `O=C(C(/C=N/C(=S)NCc1ccccc1)=C(/O)c1ccccc1)c1ccccc1`, the growth inhibition was 98.7% (active). Regarding `C=CC1(c2ccc(-c3ccccc3)cc2)OCCO1`, the growth inhibition is 49.5%.

Regarding `C=C1CC(COc2ccc3c(C)cc(=O)oc3c2)(c2ccccc2)OC1=O` (stereo not given), the growth inhibition was 41.6%.

On to `CN(C)CCCNc1c2ccccc2nc2ccc([N+](=O)[O-])cc12`, for which the growth inhibition is 29.2%. As for `CN1CCC(OC(=O)c2ccc3ncccc3c2)CC1`, the growth inhibition was 32%.

On to `COc1ccc(/C=C2/C(=O)N(C(=O)c3ccccc3O)N=C2C)cc1OC`, for which the growth inhibition is 54.6%. Consider `CC1([N+](=O)[O-])C(=O)C2(N3CCOCC3)CCCC2C1c1ccccc1` (stereo not given), for which the growth inhibition was 7.65%. On to `COc1ccc(C2=C(Cl)C(=O)N(c3ccc(C)cc3)C(=O)C2(Cl)Cl)cc1`, for which the growth inhibition was 94% (active). With `COc1ccnc(-c2cc(OC)cc(/C(N)=N/O)n2)c1` the figure was 96.8% (active); with `Nc1ccccc1CCc1ccccc1`, 85.7% (active); with `COC(=O)c1ccc(OCCC(=O)CCl)cc1`, 97.8% (active). Take `CCCCCCCCCCCCS(=O)(=O)CC(Br)C(=O)c1ccco1` (stereo not given): the growth inhibition is 95.3% (active). As to `FC(F)(F)C(F)(F)C1(F)C(F)(F)C(F)(F)C(F)(F)C(F)(F)C1(F)F`, the growth inhibition is 99.2% (active). With `O=C(O)C(O)C(O)C(O)C(O)CO.[Ag]` (stereo not given), the growth inhibition is 99% (active).
